31 compounds from PubChem BioAssay (EPA / NIEHS) can be followed below.

Inconclusive results are not listed. The source made the active and inactive calls. How the source made its calls: active means hit-call score of the fitted dose curve at least 0.9, where 1 is the maximum; inconclusive means response in the unintended direction; inactive means score below 0.9.

Sequence of human Vitamin D Receptor (VDR), VDR (gene 7421) (P11473 whole entry, looked up, the tested form may be a part): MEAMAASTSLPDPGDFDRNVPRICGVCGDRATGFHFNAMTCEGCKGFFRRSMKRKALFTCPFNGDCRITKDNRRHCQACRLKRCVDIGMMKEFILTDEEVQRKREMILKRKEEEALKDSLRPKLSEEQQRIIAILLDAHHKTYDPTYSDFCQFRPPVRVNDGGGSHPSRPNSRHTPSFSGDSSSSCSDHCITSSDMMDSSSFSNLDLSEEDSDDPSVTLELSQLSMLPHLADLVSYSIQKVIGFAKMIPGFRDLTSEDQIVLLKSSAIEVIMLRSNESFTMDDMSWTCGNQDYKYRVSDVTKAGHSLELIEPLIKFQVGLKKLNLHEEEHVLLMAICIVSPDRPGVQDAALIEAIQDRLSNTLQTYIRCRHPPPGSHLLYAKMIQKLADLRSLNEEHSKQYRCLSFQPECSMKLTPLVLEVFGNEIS

The experiment deals with human Vitamin D Receptor (VDR), VDR (gene 7421) (UniProt P11473). Nature of the experiment: ATG_VDR_TRANS: Attagene TRANS-FACTORIAL HepG2 Assay for human Vitamin D Receptor (VDR) (AID 2283022). The essentials:
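HepG2 cells were transiently transfected with GAL4-UAS reporter units and a chimeric VDR-Gal4 construct, then dosed for 24 hours. Reporter mRNA was quantified by RT-PCR, fluorescent labeling, HpaI digestion and capillary electrophoresis; gain of signal analysed vs DMSO.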
In the case of `CC(C)(C)c1cc(CCC(=O)OCC(COC(=O)CCc2cc(C(C)(C)C)c(O)c(C(C)(C)C)c2)(COC(=O)CCc2cc(C(C)(C)C)c(O)c(C(C)(C)C)c2)COC(=O)CCc2cc(C(C)(C)C)c(O)c(C(C)(C)C)c2)cc(C(C)(C)C)c1O`, the outcome was inactive.

For the compound `CN(C)C(C)(C)CO`, the result was inactive. Turning to `Cc1cc(=O)[nH]c(C(C)C)n1`, the call was inactive. The same measure for `c1ccc(C[P+](c2ccccc2)(c2ccccc2)c2ccccc2)cc1`: “inactive”. The result for `CCCCCCCCCCCC(=O)Cl` reads “inactive”. The result for `CCCCOC(=O)[C@H](C)O` reads “inactive”. For the compound `CC(C)CC=C(C=O)c1ccccc1`, the result was inactive. As for `OCCCCl`, the compound was classed as inactive. As for `CCN=c1cc2oc3cc(NCC)c(C)cc3c(-c3ccccc3C(=O)OCC)c-2cc1C`, the compound was classed as inactive. In the case of `O=C(c1ccccc1)c1ccc(Cl)cc1`, the compound was classed as inactive.

`CCc1cc(Cc2cc(CC)c(N)c(CC)c2)cc(CC)c1N`: the outcome was inactive. The result for `O=C1c2ccccc2C(=O)c2c(Cl)cccc21` reads “inactive”. The same measure for `OCC1CCCO1` (stereo unspecified): “inactive”; for `COCCOCCC[Si](C)(O[Si](C)(C)C)O[Si](C)(C)C`: “inactive”. The same measure for `CCCCOC(=O)C(C)O` (stereo unspecified): “inactive”; for `COCCC(=O)OC`: “inactive”; for `N#Cc1ccccc1O`: “inactive”. As to `CC(O)C#CC(C)O` (stereo unspecified), the outcome was inactive.

For `CCOCOCC`, the outcome was inactive. For the compound `CC(=O)c1ccccc1N`, the compound was classed as inactive. The result for `Cc1ccc(O)cn1` reads “inactive”. The same measure for `CSc1ccc(O)cc1C`: “inactive”; for `CO[Si](CCCOCC1CO1)(OC)OC` (stereo unspecified): “inactive”. For the compound `C=C(C)CCCC`, the compound was classed as inactive. As to `CCCC(=O)OCC(COC(=O)CCC)OC(=O)CCC`, the compound was called inactive. The same measure for `Cc1cccc(C)n1`: “inactive”.

In the case of `C=CCOC(=O)CC(C)C`, the result was inactive.

With `CC1=CCC2C(=O)OC(=O)C2C1` (stereo unspecified), the result was inactive.

With `OCCC(O)CO` (stereo unspecified), the outcome was inactive. Turning to `O=c1cccc[nH]1`, the result was inactive.

For the compound `CCn1c2ccccc2c2ccccc21`, the result was inactive.
